In the library only some 7.9% were active in any assay of this set; here they are far more common.
Lassa entry inh – inhibitors of Lassa virus binding or cell entry; Lassa virus pseudotype entry inhibition, cell reporter; Potency, µM (highest dose often 37.9 µM), actives largely listed as inhibitors; 300,000 tested, 1.2% active; AID 540256; calls by dose curve; tested in HEK293 cells; note: nearly all actives have a fitted effect of over 50% in size
HCV inh – HCV inhibition; Huh7.5.1 HCVcc-Cre infection, luciferase reporter, 44 h; Potency, µM (doses to about 41.8 µM), hits mostly inhibitors; 340,000 tested, 3.4% active; AID 651820; active = well fitted inhibition curve with a large enough effect; inconclusive = small, poorly fitted or top-dose-only effect, or another doubt; inactive = no such curve, though single readings can be large or run the other way
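Luciferase read-out (15 sec integration) after a 15 min room-temperature substrate step quantifies HCVcc-Cre infection. Cells, 1,000 per well, had compound added 4 h post-plating, then virus at ~0.5 moi, and were cultured 44 h.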
HCMV antiviral – human cytomegalovirus inhibition; AID 1259415; activity change, negative = inhibition, % at 57.5 µM; HFF cells, HCMV-luciferase reporter, 72 h; hits give low values; 410,000 tested, 4.5% active; in the data active = activity change below about -60%; inconclusive = no clear call, values can overlap the other calls; inactive = above about -39%
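HFF cells seeded 16 h at 37C, treated with compounds, infected with luciferase-reporter HCMV at MOI 1 PFU/cell; luciferase read at 72 h post infection, normalized to buffer-only and Salinomycin controls.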
FMDV antiviral – blocks foot and mouth disease virus; Potency, µM (series often up to 57.9 µM), hits mostly inhibitors; FMDV antiviral cell-based qHTS; 410,000 tested, 1.2% active; calls by dose curve; tested in HEK293T cells; note: read-out not given here; nearly all actives have a fitted effect of over 45% in size
Marburg entry inh – Marburg virus entry inhibition; Marburg virus pseudotyped entry inhibition, cell reporter; Potency, µM (doses to about 37.8 µM), hits mostly inhibitors; 300,000 tested, 1.8% active; AID 540276; calls by dose curve; tested in HEK293 cells
Large screens that a line does not name were inactive.

CCOc1ccc(Nc2nc(C)c(NC(=O)c3cccc(OC)c3)c(Nc3ccc(OCC)cc3)n2)cc1	FMDV antiviral inconclusive, Marburg entry inh 11.2µM (no result: HCV inh)
CSc1ccc(CCNC(=O)c2ccc(-n3c(C)cc4c3CCCC4)cc2)cc1	Lassa entry inh inconclusive, HCMV antiviral -98.1 (no result: HCV inh, Marburg entry inh)
NCCc1nnc(SCC(=O)c2ccc(Cl)cc2)o1	Marburg entry inh inconclusive
COc1cccc(C(=O)Nc2ccc(NC(=O)c3ccco3)nc2)c1	Marburg entry inh inconclusive
CC(=O)Nc1ncnc2c1c(-c1ccc(Cl)cc1)nn2C(C)(C)C	none (no result: Lassa entry inh, Marburg entry inh)
CC1CCc2nc(NC(=O)CN3CCN(Cc4ccc5c(c4)OCO5)CC3)sc2C1 (configuration not stated)	HCV inh 32µM, HCMV antiviral -63, FMDV antiviral inconclusive, Marburg entry inh inconclusive
Cc1nc2sccn2c1CN1Cc2ccccc2OC(c2ccccc2F)C1 (configuration not stated)	none (no result: Lassa entry inh, HCV inh, HCMV antiviral, Marburg entry inh)
c1ccc(-c2oc3ncnc(NCCCn4ccnc4)c3c2-c2ccccc2)cc1	HCV inh 11.2µM, FMDV antiviral inconclusive, Marburg entry inh inconclusive (no result: HCMV antiviral)
CN(CC1COCCO1)C(=O)c1cnn(-c2ncc3c(n2)-c2ccccc2CCC3)c1C1CC1 (configuration not stated)	none (no result: Lassa entry inh, HCV inh, HCMV antiviral, Marburg entry inh)
CCOC(=O)c1ccc(NS(=O)(=O)c2ccc3c(c2)CCN3C(=O)CC)cc1	Marburg entry inh inconclusive (no result: HCV inh)
Cc1cccc(OCCn2c(-c3ccc(Cl)cc3)nc3ccccc3c2=O)c1C	none (no result: HCV inh)
CCOC(=O)CC(NC(=O)Cc1cccs1)c1ccccc1Cl (configuration not stated)	none
CC(=O)N1c2ccc(S(=O)(=O)N3CCC(C(=O)Nc4ccc(F)cc4)CC3)cc2CC1C (configuration not stated)	HCV inh 11µM, HCMV antiviral inconclusive
CSc1ccc(NC(=O)CSc2nc3[nH]c(=O)cc(O)c3s2)cc1	none (no result: Lassa entry inh, Marburg entry inh)
Cc1ccc(S(=O)(=O)Nc2c(C)n(C)n(-c3ccccc3)c2=O)cc1C(=O)NCc1ccco1	Lassa entry inh inconclusive, HCV inh 31.6µM, Marburg entry inh inconclusive
Cc1ccc(N2C(=O)CC(NNc3nc4ccccc4s3)C2=O)cc1C (configuration not stated)	HCMV antiviral -79
COc1ccccc1NS(=O)(=O)c1cccc(NC(=O)Nc2ccccc2)c1	Lassa entry inh 15µM, HCV inh inconclusive, HCMV antiviral inconclusive, FMDV antiviral inconclusive, Marburg entry inh inconclusive
O=C(/C=C/c1ccccc1)c1ccc2ccccc2c1	Lassa entry inh inconclusive, Marburg entry inh inconclusive
O=C(COC(=O)CCC(=O)c1ccc(F)cc1)NCCc1ccccc1	Lassa entry inh inconclusive, HCV inh inconclusive, Marburg entry inh inconclusive
CC(NC(=O)CN1C(=O)NC2(CCCC2)C1=O)c1ccc2ccccc2c1 (configuration not stated)	none (no result: Lassa entry inh, Marburg entry inh)
Cc1c(CN2CCOc3ccc(C(C)(O)COc4ccccc4)cc3C2)cnn1C (configuration not stated)	none (no result: Lassa entry inh, HCV inh, HCMV antiviral, Marburg entry inh)
CCOc1cc(CNc2ccc(N3CCOCC3)cc2)cc(Br)c1OCC	HCV inh inconclusive, FMDV antiviral inconclusive
CCCNS(=O)(=O)c1ccc(OCC(=O)N2CCN(Cc3ccc4c(c3)OCO4)CC2)c(C)c1	Lassa entry inh inconclusive, HCV inh 7.9µM, HCMV antiviral inconclusive, Marburg entry inh inconclusive
Cc1ccccc1C(=O)Nc1nnc(S(=O)(=O)N(C)Cc2ccc(Cl)cc2)s1	none (no result: HCV inh, Marburg entry inh)
O=C(c1cc([N+](=O)[O-])ccc1N1CCOCC1)N1CCN(c2ccccc2)CC1	HCMV antiviral -87 (no result: Lassa entry inh, HCV inh, FMDV antiviral, Marburg entry inh)
COc1ccccc1NS(=O)(=O)c1ccc2oc(SCc3ccc(C#N)cc3)nc2c1	Lassa entry inh inconclusive, HCV inh 11µM, HCMV antiviral -84, FMDV antiviral inconclusive, Marburg entry inh inconclusive
COc1ccccc1N(CC(=O)NCc1ccco1)S(=O)(=O)c1ccc(C)cc1	none
COc1cc2c(cc1OC)C1(C)N(CC2)C(C(C)=O)=NN1c1ccc(Cl)cc1 (configuration not stated)	HCV inh inconclusive (no result: Lassa entry inh, Marburg entry inh)
CCc1ccc(N(CC)C(=O)c2cc3c(=O)oc4ccc(C)cc4c3s2)cc1	none (no result: HCV inh)
Cc1nc2c(c(C)c1CCC(=O)NCc1ccccc1)c(=O)n(C)c(=O)n2C	Lassa entry inh inconclusive (no result: HCV inh)
Nc1cc(=O)nc(SCC(=O)Nc2ccc(F)cc2)n1-c1ccc(Cl)cc1	none (no result: HCV inh)
CCN1C[C@@H]2[C@@H]3C(=O)N(C)C(=O)[C@@H]3[C@](CC)(C(=O)OC)N2C1=NCc1ccccc1	none (no result: Lassa entry inh, Marburg entry inh)
CN1CCN(C2=Cc3cc(Cl)ccc3Sc3cc(F)ccc32)CC1	Lassa entry inh 10µM, HCV inh 7.1µM, FMDV antiviral inconclusive, Marburg entry inh inconclusive
Nc1ccccc1C(=O)/C=C/c1ccc2c(c1)OCO2	Lassa entry inh inconclusive, HCMV antiviral -71, Marburg entry inh inconclusive
CCC(C)n1c(C)cc(=O)n1C(C)CC (configuration not stated)	none
CC(C)CO/N=C1\C[C@@H](O)[C@@H](O)[C@@H]2[C@@H]3C(=O)N(Cc4ccccc4)C(=O)[C@@H]3CC[C@H]12	none (no result: Lassa entry inh, HCV inh, HCMV antiviral, FMDV antiviral)
COc1cc(O)c2c(=O)c(-c3ccc(O[C@@H]4O[C@H](CO)[C@@H](O)[C@H](O)[C@H]4O)cc3)coc2c1	Lassa entry inh inconclusive, Marburg entry inh 10µM
CCn1c2ccccc2c2cc(NC(=O)COC(=O)Cc3cn4ccsc4n3)ccc21	HCV inh 5.6µM
S=C1SCN(Cc2cccnc2)CN1Cc1ccccc1	HCV inh inconclusive, HCMV antiviral -94.0, Marburg entry inh inconclusive
CCN(C(=O)c1ccc(C(=O)N(CC)c2ccccc2C)cc1)c1ccccc1C	none (no result: HCV inh, Marburg entry inh)
ClC(Cl)(Cl)c1nc2ccccc2n2nncc12	Lassa entry inh inconclusive, HCV inh 13µM, HCMV antiviral -88, FMDV antiviral inconclusive, Marburg entry inh 4.5µM
CCN(CCO)c1ncnc2c1sc1nc(CC(C)C)c3c(c12)CC(C)(C)OC3	HCV inh 14µM
Cc1cc(C(=O)N/N=C/c2cc(Br)ccc2OC(=O)c2ccccc2)n[nH]1	Lassa entry inh inconclusive, HCV inh inconclusive, Marburg entry inh 10µM
COc1ccc(N=c2scc(-c3ccc(OC)cc3)n2CCO)cc1	Lassa entry inh inconclusive, HCV inh 6.31µM, HCMV antiviral -74.0
Cc1cc(C)cc(-n2nc(C)cc2N)c1	HCV inh 10µM
CCOc1ccc2ccccc2c1C(=O)NCC(c1ccc(N(C)C)cc1)N(C)C (configuration not stated)	none (no result: Lassa entry inh, Marburg entry inh)
Cc1ccc(CCNC(=O)CCS(=O)(=O)c2ccc(Br)cc2)cc1	HCMV antiviral inconclusive (no result: Lassa entry inh, Marburg entry inh)
COC(=O)c1sc(NC(=O)c2cc3c(s2)CCCC3)nc1C	HCV inh inconclusive
CSCCC(NC(=O)c1ccccc1)C(=O)NNC(=O)c1ccccc1 (configuration not stated)	HCMV antiviral -62 (no result: Lassa entry inh, Marburg entry inh)
